# Assay outcomes from PubChem.
# Rows were chosen to be rich in hits. Some 2.9% of all compounds tested hit in one or more screens of this group.
# DRD3 antagonist: blocks the human D3 dopamine receptor; D3R cells, DiscoveRx beta-arrestin luminescence, antagonist mode; stronger effect = lower value; max response, negative = inhibition, %; hit rate 2.5% among 360,000; AID 652054; in the data active means max response below about -50%; inconclusive means no clear call, values can overlap the other calls
# Target sequence (P35462 whole entry, looked up): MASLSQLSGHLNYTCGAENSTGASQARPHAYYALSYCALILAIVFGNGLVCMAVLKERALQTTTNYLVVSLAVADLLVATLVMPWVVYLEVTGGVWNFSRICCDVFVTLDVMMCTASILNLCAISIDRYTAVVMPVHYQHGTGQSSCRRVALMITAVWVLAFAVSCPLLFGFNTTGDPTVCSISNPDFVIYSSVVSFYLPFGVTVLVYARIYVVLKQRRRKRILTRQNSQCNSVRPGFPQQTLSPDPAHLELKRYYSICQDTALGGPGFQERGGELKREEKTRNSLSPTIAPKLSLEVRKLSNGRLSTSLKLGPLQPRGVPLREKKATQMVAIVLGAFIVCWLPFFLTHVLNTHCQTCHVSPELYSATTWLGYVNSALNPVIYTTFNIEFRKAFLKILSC
#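 Cells plated overnight at 1500 cells/well, then exposed to library compounds with dopamine controls for 90 minutes at 37 degrees C. DiscoveRx reagent added for 30–60 minutes at room temperature; luminescence read, quantitative HTS format.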
# a7 integrin act: integrin-mediated muscular dystrophy alleviation activation. alpha7betagal myoblasts, beta-gal FDG fluorescence, 48 h. Potency, µM (highest dose often 38.3 µM), hits mostly activators. AID 624291. hit rate 0.064% among 350,000; active means well fitted activation curve with a large enough effect; inconclusive means small, poorly fitted or top-dose-only effect; inactive means no such curve, though single readings can be large or run the other way; further: nearly all actives have a fitted effect of over 60% in size
#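 Alpha7betagal+/- myoblasts (passage 13) were plated 16-24 hr, then exposed to compounds (1:260 dilution of DMSO stock) for 48 hours at 37C. After MPER lysis, β-galactosidase reporter activity was read as FDG fluorescence (ex 480/em 540) after 30 minutes.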
# DRD3 agonist: D3 dopamine receptor (human) agonism; D3R DiscoveRx beta-arrestin cells, luminescence, 90 min; max activation, %; hit rate 0.58% among 410,000; in the data active means max activation above about 30%
#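 Cells at 1500/well, incubated overnight, then treated with pinned compounds (dopamine as control) for 90 min at 37 degrees C. DiscoveRx reagent added for 30 - 60 minutes at room temperature; luminescence read.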
# A number is an active result; . = inactive; ? = inconclusive; / = no result shown; [ ] = another dose, or the depositor's remark.
SMILES,DRD3 antagonist,a7 integrin act,DRD3 agonist
COc1ccc(NC(=O)CCN2C(=O)c3ccccc3C2=O)cc1,.,?,.
Cc1cccc(-c2cc3nc4c(c(N5CCOCC5)n3n2)CCCC4)c1,.,.,.
COc1cccc(-n2c(C)c3c(OC)cccc(=O)c3c2C)c1,.,.,.
O=C(NCC(c1ccc(F)cc1)N1CCOCC1)c1ccc(OCc2ccccc2)cc1 (stereo not given),.,.,.
CN1CCN(CCOCCOc2ccc(Br)cc2Cl)CC1,-61,.,.
Oc1c(C(c2ccccc2)N2CCN(c3ccccc3)CC2)sc2nc(-c3ccco3)nn12 (stereo not given),/,/,.
Cn1c(C(=O)NCCCN2CCN(c3ccc(F)cc3)CC2)cc2c(=O)n(C)c3ccccc3c21,-84,.,.
CCn1c(=O)c2cc(C(=O)N(C)c3cc(C)ccc3C)sc2c2ccccc21,/,/,.
COc1ccc(C)cc1NC(=O)c1ccc(OCc2c(C)noc2C)cc1,.,.,.
COC(=O)c1sccc1NC(=O)Nc1cc(C)cc(C)c1,.,.,.
O=S(=O)(Nc1ccc(F)cc1)c1cccc2nsnc12,.,.,.
CN1CCN(C2CN(Cc3cn(Cc4ccc(F)cc4)nn3)S(=O)(=O)C2)CC1 (stereo not given),.,/,.
COc1ccccc1/C=C/CN1CCN(Cc2ccc(F)cc2)C(CCO)C1 (stereo not given),-82,.,.
O=C(c1cc2ccccc2o1)N1CCN(S(=O)(=O)c2cccs2)CC1,-56.3,.[1.53 µM],.
Cc1cc(S(=O)(=O)n2cnc3ccccc32)c(C)cc1Cl,.,.,.
CN1/C(=C\C=C2/SC(=S)N(CC(=O)O)C2=O)C(C)(C)c2ccccc21,-79,.,.
CN(C(=O)CCN1C(=O)C2C3C=CC(C3)C2C1=O)c1ccccc1 (stereo not given),.,.,.
NNc1nc(-c2ccccc2Cl)nc2ccccc12,-92.1,.,.
CCOC(=O)Cc1csc(NC(=O)CN2CCCCC2)n1,-54.8,.,.
OC(c1ccc(CN2CCCCC2)cc1)c1ncc(-c2ccccc2)[nH]1 (stereo not given),-107,/,.
COc1ccc(C(=O)CSc2nnc(CC(=O)Nc3ccccc3OC)n2C)cc1,.,.,.
CCOc1ccc(Cl)cc1/C=N/NC(N)=O,.,.,.
COc1ccc(N[C@@H]2CCN3C(=O)c4ccccc4[C@@H]3C[C@H]2O)cc1,.,.,.
COC(=O)[C@@]1(Cc2ccccc2)[C@@H]2C(=CC(=O)[C@H]2CC(=O)C(=O)N(C)C)CN1C(=O)c1ccccc1,-51,.,.
O=C(Cn1nnc2ccccc2c1=O)NCC1CCC(C(=O)O)CC1 (stereo not given),.,?,.
SMILES,DRD3 antagonist,a7 integrin act,DRD3 agonist
Cc1cc2nc(-c3ccccc3)c(Cc3cccc(F)c3)n2c(C)c1Br,.,/,.
Cc1ccc(SCC(=O)NNC(=O)c2ccccc2)cc1C,-70,.,.
CC(=O)NC1CC2CCCC(C1)N2CC(=O)NCc1ccc(F)cc1 (stereo not given),.,.,.
CCCN(C(=O)c1cc(CC)c(C)s1)c1c(N)n(Cc2ccccc2)c(=O)[nH]c1=O,.,.,.
OCCN1CCN(Cc2cc(Cl)c3cccnc3c2O)CC1,?,.,.
CN(c1ccccc1)S(=O)(=O)c1cccc(C(=O)Nc2ccc3c(c2)CCC3)c1,.,.,.
O=C(c1cc(-c2ccncc2)nc2ccc(Cl)cc12)N1CCN(Cc2ccc3c(c2)OCO3)CC1,.,.,.
Cc1ccc(N=Nc2ccc3ccccc3c2O)cc1,.,.,.
O=C1O/C(=C/c2ccccc2)c2ccccc21,.,.,.
Cc1ccc(N(CC(O)CN2CCCCC2)S(=O)(=O)c2ccccc2)cc1 (stereo not given),-77,.,.
O=[N+]([O-])c1cc(CN2CCN(c3cccc(C(F)(F)F)c3)CC2)c2cccnc2c1O,-105.7,.,.
COc1cc2c(cc1OC)CN(CCC(=O)c1ccc(Br)cc1)CC2,-53,.,.
Cc1ccccc1C(=O)NNC(=S)NC(=O)c1ccc(Cl)cc1Cl,.,.,.
O=C1/C(=C/c2ccncc2)SC(=S)N1N1CCOCC1,.,.,.
Cc1ccc2c(c1)N(C(=O)NC1CCCCC1)C(C)(C)CC2C (stereo not given),.,.,.
O=C(NCN1CCN(c2ccccc2F)CC1)c1ccccc1,?,.,.
CS(=O)(=O)Nc1ccccc1C(=O)N1CCCC1,.,.,.
COc1ccc(N=C2NC(=O)S/C2=C\c2ccc(N(C)C)cc2)cc1,-66,.,.
CN(C)S(=O)(=O)c1ccc(N2CCCC2)c(C(=O)NCC2COc3ccccc3O2)c1 (stereo not given),.,.,.
COc1cc2c(cc1OC)CN(C(=O)CCNC(=O)c1ccc(Br)cc1)CC2,.,.,.
